# N370S GC mod: N370S glucocerebrosidase modulation, Gaucher chaperone candidate; Potency, µM (highest dose often 59.4 µM), most hits filed as inhibitors; P04062; AID 2101; 330,000 compounds, 0.092% hits; N370S GC spleen homogenate, 4MU-glucoside fluorescence
# aGlu spleen mod: lysosomal alpha-glucosidase (human) modulation | P10253 | Potency, µM (top dose mostly 79.9 µM), usual class: inhibitors | 240,000 compounds, 0.006% hits | human spleen homogenate, 4-MU-alpha-glucoside fluorescence | AID 2112
#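 Human spleen homogenate (1 ug) incubated with compounds and 1 mM 4-methylumbelliferyl-alpha-D-glucopyranoside in pH 5.0 citrate/phosphate buffer, 37 C, 40 min. Stopped at pH 10; 4-MU fluorescence (Ex 365/Em 440 nm); AC50 by Hill fit.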
# GAA inhib: inhibitors of human lysosomal alpha-glucosidase; P10253; purified human GAA, 4-MU-alpha-glucoside fluorescence; Potency, µM (highest dose often 76.9 µM), most hits filed as inhibitors; 200,000 compounds, 0.005% hits; AID 1466
#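 Activity normalized between no-enzyme (basal) and enzyme-only wells. Conditions: 4 nM human enzyme, 400 uM fluorogenic substrate, citrate/phosphate pH 5.0 with Tween-20, 20 min room temperature, compounds up to 77 uM.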
# aGal spleen mod: inhibits or activates alpha-galactosidase in human spleen homogenate; AID 2107; 240,000 compounds, 0.008% hits; P06280; Potency, µM (top dose mostly 80 µM), actives largely listed as inhibitors; human spleen homogenate, 4MU-alpha-Gal fluorescence, 40 min
# Target sequence (P06280 32-429 limits assumed): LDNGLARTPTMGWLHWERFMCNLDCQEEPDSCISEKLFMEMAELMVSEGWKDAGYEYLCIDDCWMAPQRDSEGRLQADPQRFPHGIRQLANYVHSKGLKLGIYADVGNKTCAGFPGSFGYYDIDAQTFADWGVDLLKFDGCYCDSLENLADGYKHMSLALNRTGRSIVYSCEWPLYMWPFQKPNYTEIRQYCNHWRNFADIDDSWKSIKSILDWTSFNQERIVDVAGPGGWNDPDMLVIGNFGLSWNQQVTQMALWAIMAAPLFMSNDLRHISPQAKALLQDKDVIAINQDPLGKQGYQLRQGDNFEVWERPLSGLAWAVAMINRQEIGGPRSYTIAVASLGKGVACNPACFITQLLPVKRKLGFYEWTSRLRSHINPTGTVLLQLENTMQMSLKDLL
#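 Spleen homogenate 1 ug + cpd (titration) + 4-MU-alpha-D-galactopyranoside 1 mM; 37C 40 min; 50 mM citrate/phosphate pH 5.0, 0.01% Tween-20; stop pH 10; fluorescence 365/440; AC50 via Hill.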
# GLA inh pH 4.5: inhibitors of human alpha-galactosidase A at pH 4.5; P06280; purified enzyme, 4-MU-alpha-Gal fluorescence, pH 4.5; activity change, negative = inhibition, % at 105 µM; 230,000 tested, under 10 active
# GAA glycogen: inhibitors or activators of human alpha-glucosidase glycogen cleavage; recombinant GAA, glycogen substrate, Amplex Red glucose oxidase fluorescence; P10253; Potency, µM (titrated, usually from 76.4 µM), actives largely listed as inhibitors; 300,000 compounds, 0.38% hits;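 further: the screen sought inhibitors and activators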
#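 qHTS, 1536-well; enzyme 4 nM final; cpd up to 77 uM; substrate bovine liver glycogen 30 ug; 50 mM citrate/phosphate pH 5.0, 0.01% Tween-20; 37 C, 40 min; Amplex Red detection 45 min RT; Hill fit → AC50.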
# Numbers stand for hits; n = inactive; u = inconclusive; x = no result given; ! = repeats disagree; [ ] = dose if it differs, or a comment. Shown are actives, neighbours in structure and some others; about 0.43% of the full set was active somewhere. The call rests on the fitted dose curve; in most records, active means well fitted curve in the direction sought with a large enough effect; inconclusive means small, poorly fitted or top-dose-only effect, or another doubt; inactive means no such curve, though single readings can be large; an effect the other way counts as inactive or inconclusive.
SMILES,N370S GC mod,aGlu spleen mod,GAA inhib,aGal spleen mod,GLA inh pH 4.5,GAA glycogen
C=CCOC(=O)C(C(C)=O)C(NC(=O)OC)c1cccc(C(F)(F)F)c1 (centres undefined),n[12.8 µM],n[17.4 µM],x,n[17.5 µM],x,x
CO[C@@H]1COC(=O)[C@H](C)NC(=O)[C@@H](C)COC(=O)CCC[C@H]1C,n[12.8 µM],n[17.4 µM],x,n[17.5 µM],x,x
Cc1nc(N)sc1-c1csc(N(C)c2ccc(O)cc2)n1,n,n,n,n,n,25.1µM
O=C[C@@H]1CCCN1C(=O)[C@@H]1CCCN1C(=O)OCc1ccccc1,n,n,x,n,x,x
CCN(C(=O)CN(C)S(=O)(=O)c1ccc2c(c1)n(C)c(=O)c(=O)n2C)c1cccc(C)c1,x,x,x,x,x,n
COC(=O)Nc1ccc(S(=O)(=O)Nc2ccc(O)cc2)cc1,n,n,n,n,n,32µM
Cc1ccc(CNc2ncnc3ccc(-c4c(C)noc4C)cc23)o1,n,n,x,n,x,x
COc1cc(/C=N/N=C(N)N)ccc1OCc1ccc(Cl)cc1,7.9µM,n,n,n,n,n
Cc1ccc(NNC(=O)c2cc(C(C)(C)C)nn2Cc2ccccc2)cc1,n,n,n[15.4 µM],n,n,11µM
C=CCOC(=O)N[C@@H](c1ccc(Br)cc1)C(C(C)=O)C(C)=O,n,n,x,n,n,x
CCN1C(=O)[C@H]2[C@H]3[C@H](O)[C@H](O)C/C(=N/O[C@@H]4O[C@H](COC(C)=O)[C@@H](OC(C)=O)[C@H](OC(C)=O)[C@H]4OC(C)=O)[C@@H]3CC[C@@H]2C1=O,n[12.8 µM],n[17.4 µM],x,n[17.5 µM],x,x
Cc1cc2c(c(=O)o1)[C@@H](O)[C@H]1O[C@@H]1C2=O,n[12.8 µM],n[17.4 µM],x,n[17.5 µM],x,x
CC1=C(C(=O)Nc2cccc(C(F)(F)F)c2)C2(CCCCCC2)OC1=O,x,x,x,x,x,n
CC(=O)OCC1OC(C#CC(C)(C)C)C=CC1OC(C)=O (centres undefined),n[12.8 µM],n[17.4 µM],x,n[17.5 µM],x,x
Oc1cc(O)c2c(c1)O[C@H](c1ccc(O)c(O)c1)[C@H](O)C2,n,n,x,n,n,10µM
FC(F)(F)c1ccccc1-c1nccc(NCc2ccccc2)n1,11.2µM,n,x,n,n,x
O=C1C2C3C=CC(CC3)C2C(=O)N1/N=C/c1ccc(O)c(O)c1 (centres undefined),n,n,n,n,n,7.08µM
O=C(O)COc1ccc(OCCNC[C@@H](O)COc2ccccc2)cc1,n,n,x,n,n,x
COc1cccc(NC(=O)Nc2cccc(C(=O)O)c2)c1,n,n,n,n,n,n
COc1cccc(-c2nc(NCc3ccccc3OC)c3ccccc3n2)c1,14µM,n,x,n,x,x
CCc1cc(-c2n[nH]c(C)c2-c2nc3ccccc3n2C)c(O)cc1O,n,n,u,n,n,u
CCOC(=O)CN=C1CC(C)(C)CC2=C1Sc1ncnc(N(C)C)c1N2,n,n,n,n,n,28µM
O=C(/C=C/c1ccc(O)c(O)c1)c1ccccc1O,n,n,x,n,n,7.9µM
COc1cccc(C2CC(=O)Nc3c2c(=O)[nH]c2nc4ccccc4n32)c1 (centres undefined),x,x,x,x,x,40µM
Cc1c(NC(=O)/C(C#N)=C/c2ccc(-c3cccc(Cl)c3)o2)c(=O)n(-c2ccccc2)n1C,n,n,u,n,n,n
SMILES,N370S GC mod,aGlu spleen mod,GAA inhib,aGal spleen mod,GLA inh pH 4.5,GAA glycogen
Oc1ccc(C(c2nnnn2C2CCCCC2)N2CCOCC2)cc1 (centres undefined),n,n,n,n,n,n
COc1ccc(C2CC(c3ccccc3)Oc3cc(OC)ccc32)cc1 (centres undefined),n,n,x,n,x,x
Cc1ccc2sc(NNC(=O)C3=COCCO3)nc2c1C,n,n,n,n,n,6.3µM
COc1ccc(C(c2c(NC(C)=O)sc3c2CCCC3)N2CCN(CCO)CC2)cc1OC (centres undefined),14.1µM,n,n,n,n,n
C/C(=C\C(=O)c1ccccc1)Nc1ccc(O)cc1,n,n,n,n,n,40µM
Cc1ccc(-c2nc3ccccn3c2Nc2ccccc2)o1,n,n,n,n,n,7.9µM
Oc1ccc(N2CCN(C(c3ccncc3)c3nnnn3C3CCCC3)CC2)cc1 (centres undefined),n,n,n,n,n,12µM
CCCCc1ccc(NC(=O)Nc2cccnc2)cc1,11µM,x,x,x,x,n
O=C(NCCCCc1ccccc1)C12CN(Cc3ccccc3)CC1C(c1ccc([N+](=O)[O-])cc1)=NO2 (centres undefined),10µM,n,u,n,n,n
CCOC(=O)c1cc2oc(C(c3nnnn3C3CCCCC3)N3CCOCC3)cc2[nH]1 (centres undefined),13µM,n,n,n,n,n
CC1CCC(NC(=O)Nc2cccs2)CC1 (centres undefined),n,n,n,n,n,16µM
Cc1c(NC(=O)OCCNC(=O)Nc2ccccc2)sc(=S)n1C,u,n,n,n,n,u
C/C(CCN1CCCc2nc(C)c(C)cc21)=N\O[C@@H](C)c1cn([C@H](CO)Cc2ccccc2)nn1,n[12.8 µM],n[17.4 µM],x,n[17.5 µM],x,x
c1csc(-c2nc3ccccn3c2Nc2ccc3c(c2)OCCO3)c1,x,x,x,x,x,13µM
O=C1OC2(c3cc(Br)c(O)c(Br)c3Oc3c2cc(Br)c(O)c3Br)c2c(Cl)c(Cl)c(Cl)c(Cl)c21,n,n,x,n,x,x
COc1cccc(NC(=O)NC2(C(F)(F)F)Oc3ccccc3O2)c1,n,n,n,n,n,8.91µM
COc1cc(CN2CCN(C(=O)CC(C)C)CC2)cc(OC)c1O,n,n,n,n,n,39.8µM
COc1ccc(NCc2nnc(SCC(=O)c3ccc(OC)cc3)n2C)cc1,n,n,n,n,n,12.5µM
Cc1ccc(Nc2nc3c([nH]2)c(=O)n(C)c(=O)n3C)cc1,n,n,n,n,n,20µM
O=C(N/N=C/C1CC=CCC1)c1ccccc1O (centres undefined),n,n,n,n,n,32µM
CCOc1ccc(Nc2nc(Cc3nnc(SCC(=O)NCc4ccco4)n3CC)cs2)cc1,n,n,n,n,n,18µM
Oc1ccccc1N=Cc1c(O)ccc2ccccc12,n,n,n,n,n,u
CCOC(=O)Nc1sc(=S)n(C)c1C,n,n,n,n,n,7.9µM
COc1ccc(-n2c(=O)c3c4c(sc3n(Cc3ccc(F)cc3)c2=O)CN(C(C)=O)CC4)c(OC)c1,x,x,x,x,x,56µM
COc1ccccc1CNc1nc(-c2ccc(N(C)C)cc2)nc2ccccc12,n,n,x,n,n,x

# Screening data (PubChem)
